# PubChem BioAssay (Tox21)
# Values without a mark were called inactive. Records with an inconclusive call do not appear. Entries that show only a call come without a potency. Activity calls are given as the source filed them. Unless noted, the call rests on the fitted dose curve; in most records, active means well fitted curve in the direction sought with a large enough effect in the repeat runs; inconclusive means weak or mixed curves; inactive means no such curve, though single readings can be large; an effect the other way counts as inactive or inconclusive.
# Tests used:
# [1] = target: Thyrotropin receptor (Homo sapiens) (UniProt P16473); assay: qHTS assay to identify small molecule agonists of the thyroid stimulating hormone receptor (TSHR) signaling pathway (AID 1224843; calls by dose curve; further: nearly all actives have a fitted effect of over 45% in size)
# How it was run: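 HEK293 cells stably bearing the thyrotropin receptor were plated at 800 cells/well and challenged with compound (30 min, RT). Accumulated cAMP was quantified via cAMP-d2 competing for cryptate-tagged antibody.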
# [2] = qHTS assay to identify small molecule agonists of the hypoxia (HIF-1) signaling pathway - cell viability counter screen (AID 1224844; calls by dose curve; further: nearly all actives have a fitted effect of over 50% in size)
# How it was run: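 Tox21 10K compounds were added to HRE-bla ME-180 cells (0.5% dialyzed FBS) and incubated 17 hrs at 37C; ATP-based CellTiter-Glo luminescence then reported cell viability in the same wells.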
# [3] = qHTS assay to identify small molecule agonists of H2AX (AID 1224845; active means well fitted activation curve with a large enough effect in the signal ratio in the repeat runs, not every such curve was filed as active; the % refers to the signal ratio)
# How it was run: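 Phospho-H2AX Ser139 measured by HTRF (ex 320 nm; em 665 and 620 nm) after 24 hr antibody incubation. Compounds, 15 concentrations, 0.76% DMSO, were applied to CHO-K1 cells for 3hr at 37C before lysis.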
# [4] = qHTS assay to identify small molecule agonists of the hypoxia (HIF-1) signaling pathway (AID 1224846; active means well fitted activation curve with a large enough effect in the signal ratio in the repeat runs, not every such curve was filed as active; the % refers to the signal ratio)
# How it was run: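 Steps: seed ME-180 HRE-bla cells (2,000/well, 0.5% dialyzed FBS); incubate 5 hrs at 37C; pin-transfer compounds or DMSO; incubate 17 hrs; add LiveBLAzer B/G substrate CCF4-AM; measure reporter activation by FRET.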
# [5] = qHTS assay to identify small molecule agonists of H2AX - cell viability counter screen (AID 1224847; calls by dose curve; further: nearly all actives have a fitted effect of over 30% in size; further: potency means the concentration at half of the fitted maximal effect)
# How it was run: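 Read-out: CellTiter-Glo luminescence, 30 min RT. Cells: wild-type CHO-K1, 1000/well, 10% FBS, plated overnight at 37C. Treatment: 15 concentrations, 3 hr, 37C, 0.76% DMSO.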
# [6] = qHTS RealTime-Glo MT Cell Viability Assay in HepG2 cells - 24 hour (AID 1224867); further: nearly all actives have a fitted effect of over 50% in size; further: potency means the concentration at half of the fitted maximal effect
# How it was run: (§1)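 Compound treatment began 5 h after plating HepG2 cells (600/well) with NanoLuc luciferase and prosubstrate. Plates stayed at 37 C for 40 h; luminescence was captured at six time points, 0 h through 40 h.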
# [7] = qHTS RealTime-Glo MT Cell Viability Assay in HEK293 cells - 32 hour (AID 1224868); further: nearly all actives have a fitted effect of over 50% in size; further: potency means the concentration at half of the fitted maximal effect
# How it was run: (§2)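 Quantitative high-throughput screen of the Tox21 10K library in HEK293: cells and RealTime-Glo reagents plated together, compound added at 5 h, luminescence monitored through 40 h at 37 C.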
# [8] = A CellTox Green Cytotoxicity Assay to monitor cytotoxicity in HEK293 cells - 0 hour (AID 1224869); further: nearly all actives have a fitted effect of over 50% in size
# How it was run: (§3)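 Cytotoxicity was tracked continuously in HEK293 cells by a DNA-binding dye excluded from viable cells. Compounds were transferred in DMSO 5 h after seeding; fluorescence was recorded at intervals up to 40 h.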
# [9] = qHTS RealTime-Glo MT Cell Viability Assay in HepG2 cells - 40 hour (AID 1224870); further: nearly all actives have a fitted effect of over 50% in size; further: potency means the concentration at half of the fitted maximal effect
# How it was run: (§4)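 Real-time viability: cells seeded at 600 per well together with NanoLuc and cell-permeant prosubstrate, compounds added after 5 h incubation. Luminescence tracked at 0, 8, 16, 24, 32 and 40 h of exposure.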
# [10] = A CellTox Green Cytotoxicity Assay to monitor cytotoxicity in HEK293 cells - 40 hour (AID 1224871); further: nearly all actives have a fitted effect of over 45% in size
# How it was run: as §3
# [11] = qHTS RealTime-Glo MT Cell Viability Assay in HEK293 cells - 16 hour (AID 1224872)
# How it was run: as §2
# [12] = qHTS RealTime-Glo MT Cell Viability Assay in HepG2 cells - 8 hour (AID 1224873); further: nearly all actives have a fitted effect of over 55% in size
# How it was run: as §4
# [13] = qHTS RealTime-Glo MT Cell Viability Assay in HEK293 cells - 40 hour (AID 1224874); settings: RealTime-Glo luminescence; max response: stronger effect = lower value; further: nearly all actives have a fitted effect of over 50% in size; further: potency means the concentration at half of the fitted maximal effect
# How it was run: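 Nonlytic bioluminescent viability monitoring. HEK293 at 600 cells/well with reagent; 5 h settle; compound transfer by pintool; plates held at 37 C and read at set time points.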
# [14] = A CellTox Green Cytotoxicity Assay to monitor cytotoxicity in HEK293 cells - 24 hour (AID 1224875); further: nearly all actives have a fitted effect of over 45% in size
# How it was run: as §3
# [15] = A CellTox Green Cytotoxicity Assay to monitor cytotoxicity in HepG2 cells - 16 hour (AID 1224876); further: nearly all actives have a fitted effect of over 45% in size
# How it was run: (§5)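 Real-time, homogeneous cytotoxicity readout: dead-cell DNA staining by CellTox Green in HepG2 monolayers, fluorescence measured at timed intervals up to 40 h of continuous compound exposure.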
# [16] = qHTS RealTime-Glo MT Cell Viability Assay in HepG2 cells - 32 hour (AID 1224877); further: nearly all actives have a fitted effect of over 55% in size; further: potency means the concentration at half of the fitted maximal effect
# How it was run: as §1
# [17] = A CellTox Green Cytotoxicity Assay to monitor cytotoxicity in HepG2 cells - 24 hour (AID 1224878); further: nearly all actives have a fitted effect of over 45% in size
# How it was run: as §5
# [18] = A CellTox Green Cytotoxicity Assay to monitor cytotoxicity in HepG2 cells - 40 hour (AID 1224879); further: nearly all actives have a fitted effect of over 40% in size; further: potency means the concentration at half of the fitted maximal effect
# How it was run: as §5
# [19] = qHTS assay to identify small molecule agonists of the estrogen related receptor (ERR) signaling pathway from Tox21 library (AID 1224849; calls by dose curve; further: nearly all actives have a fitted effect of over 15% in size); settings: ERR reporter cell line, ONE-Glo luciferase, 18 h; at 92.4 µM (top of the series) unless noted
# How it was run: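 Agonist signal is luciferase luminescence from an ERR reporter cell line treated 18 h at 37 C with DMSO-dissolved compounds, read 30 min after ONE-Glo addition at room temperature.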
# [20] = qHTS assay to identify small molecule antagonists of the estrogen related receptor (ERR) signaling pathway from Tox21 library (AID 1224848); further: nearly all actives have a fitted effect of over 50% in size
# How it was run: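 Reading was by luminescence 30 min after ONE-Glo addition. Before that, ERR cells at 2,000 per well had rested 6 h at 37 C/5% CO2 and then received pin-tooled compounds in DMSO for 18 h at 37 C.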
# Sequence of Thyrotropin receptor (Homo sapiens) (P16473 whole entry, looked up): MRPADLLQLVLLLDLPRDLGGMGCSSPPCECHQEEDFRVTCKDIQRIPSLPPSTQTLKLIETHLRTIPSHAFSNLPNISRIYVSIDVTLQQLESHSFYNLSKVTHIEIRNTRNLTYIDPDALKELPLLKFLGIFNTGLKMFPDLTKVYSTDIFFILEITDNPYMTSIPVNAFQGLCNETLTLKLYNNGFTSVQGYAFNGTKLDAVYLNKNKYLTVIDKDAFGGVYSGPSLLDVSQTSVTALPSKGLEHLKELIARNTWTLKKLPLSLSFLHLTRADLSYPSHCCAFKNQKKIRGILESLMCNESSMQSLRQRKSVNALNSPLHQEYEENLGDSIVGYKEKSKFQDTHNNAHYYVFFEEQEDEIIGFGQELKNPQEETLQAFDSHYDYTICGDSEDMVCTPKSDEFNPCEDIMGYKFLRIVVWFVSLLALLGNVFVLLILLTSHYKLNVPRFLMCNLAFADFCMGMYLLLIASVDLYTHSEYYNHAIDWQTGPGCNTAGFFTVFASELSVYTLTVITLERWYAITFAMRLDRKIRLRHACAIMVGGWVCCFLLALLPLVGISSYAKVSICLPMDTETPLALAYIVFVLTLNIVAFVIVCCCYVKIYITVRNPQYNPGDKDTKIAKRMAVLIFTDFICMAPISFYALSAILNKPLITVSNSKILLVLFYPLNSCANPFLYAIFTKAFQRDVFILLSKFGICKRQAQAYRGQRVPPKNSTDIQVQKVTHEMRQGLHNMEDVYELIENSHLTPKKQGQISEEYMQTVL
smiles,measurement,setting,value
CC(CCc1ccc2c(c1)OCO2)NN (stereo not drawn),Potency,[1],inactive
same,Potency,[2],inactive
same,Potency,[3],inactive
same,outcome,[4],inactive
same,Potency,[5],inactive
same,Potency,[6],inactive
same,Potency,[7],inactive
same,Potency,[8],inactive
same,Potency,[9],inactive
same,Potency,[10],inactive
same,Potency,[11],inactive
same,Potency,[12],inactive
same,max response,[13],6.86%
same,Potency,[14],inactive
same,Potency,[15],inactive
same,Potency,[16],inactive
same,Potency,[17],inactive
same,Potency,[18],inactive
CCC(C)(O)CCC=C(C)C (stereo not drawn),Potency,[1],inactive
same,Potency,[2],inactive
same,Potency,[3],inactive
same,outcome,[4],inactive
same,Potency,[5],inactive
same,Potency,[6],inactive
same,Potency,[7],inactive
same,Potency,[8],inactive
same,Potency,[9],inactive
same,Potency,[10],inactive
same,Potency,[11],inactive
same,Potency,[12],inactive
same,max response,[13],-9.96%
same,Potency,[14],inactive
same,Potency,[15],inactive
same,Potency,[16],inactive
same,Potency,[17],inactive
same,Potency,[18],inactive
O=S(=O)(c1ccccc1)c1ccc(Cl)cc1,Potency,[1],inactive
same,Potency,[2],inactive
same,Potency,[3],inactive
same,outcome,[4],inactive
same,Potency,[5],inactive
same,"activity change, positive = activation",[19],-31.4%
same,Potency,[6],inactive
same,Potency,[7],inactive
same,Potency,[8],inactive
same,Potency,[9],inactive
same,Potency,[10],inactive
same,Potency,[11],inactive
same,Potency,[12],inactive
same,max response,[13],-0.98%
same,Potency,[14],inactive
same,Potency,[15],inactive
same,Potency,[16],inactive
same,Potency,[17],inactive
same,Potency,[18],inactive
COC(=O)c1cc(Cl)ccc1NS(=O)(=O)C(F)(F)F,Potency,[1],inactive
same,Potency,[2],inactive
same,Potency,[3],inactive
same,outcome,[4],inactive
same,Potency,[5],inactive
same,Potency,[20],inactive
same,"activity change, positive = activation",[19],6.47% [at 42.5 µM]
same,Potency,[6],inactive
same,Potency,[7],inactive
same,Potency,[8],inactive
same,Potency,[9],inactive
same,Potency,[10],inactive
same,Potency,[11],inactive
same,Potency,[12],inactive
same,Potency,[14],inactive
same,Potency,[15],inactive
same,Potency,[16],inactive
same,Potency,[17],inactive
same,Potency,[18],inactive
CO/N=C1\CN(c2nc3c(cc2F)c(=O)c(C(=O)O)cn3C2CC2)CC1CN (stereo not drawn),Potency,[1],inactive
same,Potency,[2],inactive
same,Potency,[3],inactive
same,outcome,[4],inactive
same,Potency,[5],inactive
same,"activity change, positive = activation",[19],-26.9% [at 42.5 µM]
same,Potency,[6],inactive
same,Potency,[7],inactive
same,Potency,[8],inactive
same,Potency,[9],inactive
same,Potency,[10],inactive
same,Potency,[11],inactive
same,Potency,[12],inactive
same,max response,[13],8.45%
same,Potency,[14],inactive
same,Potency,[15],inactive
same,Potency,[16],inactive
same,Potency,[17],inactive
same,Potency,[18],inactive
C=C(C)C(=O)OCCOC(=O)CC(C)=O,Potency,[1],inactive
same,Potency,[2],inactive
same,Potency,[3],inactive
same,outcome,[4],inactive
same,Potency,[5],inactive
same,Potency,[6],inactive
same,Potency,[8],inactive
same,Potency,[9],inactive
same,Potency,[10],inactive
same,Potency,[11],inactive
same,max response,[13],1.19%
same,Potency,[14],inactive
same,Potency,[15],inactive
same,Potency,[16],inactive
same,Potency,[17],inactive
same,Potency,[18],inactive
O=C(/C=C/c1ccccc1)OCCCc1ccccc1,Potency,[1],inactive
same,Potency,[2],inactive
same,Potency,[3],inactive
same,outcome,[4],inactive
same,Potency,[5],inactive
same,Potency,[20],inactive
same,Potency,[6],inactive
same,Potency,[7],inactive
same,Potency,[8],inactive
same,Potency,[9],inactive
same,Potency,[10],inactive
same,Potency,[11],inactive
same,Potency,[12],inactive
same,Potency,[14],inactive
same,Potency,[15],inactive
same,Potency,[16],inactive
same,Potency,[17],inactive
same,Potency,[18],inactive
Fc1ccccc1[C@@H](F)COC1CCC(Nc2ncnc3[nH]ncc23)CC1 (stereo partly drawn),Potency,[1],inactive
same,Potency,[2],inactive
same,Potency,[3],inactive
same,outcome,[4],inactive
same,Potency,[5],101 µM (active)
same,Potency,[6],inactive
same,Potency,[7],21.9 µM (active)
same,Potency,[8],inactive
same,Potency,[9],inactive
same,Potency,[13],24.5 µM (active)
same,Potency,[14],inactive
same,Potency,[15],inactive
same,Potency,[16],inactive
same,Potency,[17],inactive
same,Potency,[18],inactive
Cc1occc1C(=O)Nc1ccc(C(=O)N2CCC(F)(F)/C(=C\C(=O)N3CCC(N4CCCCC4)CC3)c3ccccc32)cc1,Potency,[1],inactive
same,Potency,[2],inactive
same,Potency,[3],inactive
same,outcome,[4],inactive
same,Potency,[5],inactive
same,Potency,[20],inactive
same,"activity change, positive = activation",[19],-12.3% [at 42.5 µM]
same,Potency,[6],inactive
same,Potency,[8],inactive
same,Potency,[9],inactive
same,Potency,[10],inactive
same,Potency,[12],inactive
same,Potency,[13],6.83 µM (active)
same,Potency,[14],inactive
same,Potency,[15],inactive
same,Potency,[16],inactive
same,Potency,[17],inactive
same,Potency,[18],15.3 µM (active)
C/C=C/C=C/CCCCCCCO,Potency,[1],inactive
same,Potency,[2],inactive
same,Potency,[3],inactive
same,outcome,[4],inactive
same,Potency,[5],inactive
same,Potency,[6],inactive
same,Potency,[7],inactive
same,Potency,[9],inactive
same,Potency,[11],inactive
same,Potency,[12],inactive
same,Potency,[14],inactive
same,Potency,[15],inactive
same,Potency,[16],inactive
same,Potency,[17],inactive
CCCCCCCCCCOS(=O)(=O)O,Potency,[1],inactive
same,Potency,[2],inactive
same,Potency,[3],inactive
same,outcome,[4],inactive
same,Potency,[5],inactive
same,Potency,[6],inactive
same,Potency,[7],inactive
same,Potency,[8],inactive
same,Potency,[9],inactive
same,Potency,[10],inactive
same,Potency,[11],inactive
same,Potency,[14],inactive
same,Potency,[15],inactive
same,Potency,[16],inactive
same,Potency,[17],inactive
same,Potency,[18],inactive
O=C(CCCCCCCCC#CI)Oc1ccccc1,Potency,[1],inactive
same,Potency,[2],inactive
same,Potency,[3],inactive
same,outcome,[4],inactive
same,Potency,[5],inactive
same,Potency,[6],6.01 µM (active)
same,Potency,[8],inactive
same,Potency,[9],2.39 µM (active)
same,Potency,[10],inactive
same,Potency,[11],inactive
same,Potency,[13],5.35 µM (active)
same,Potency,[14],inactive
same,Potency,[15],inactive
same,Potency,[16],4.77 µM (active)
same,Potency,[17],inactive
same,Potency,[18],inactive
CC1(C)C(=O)N(Br)C(=O)N1Cl,Potency,[1],inactive
same,Potency,[2],inactive
same,Potency,[3],inactive
same,outcome,[4],inactive
same,Potency,[5],inactive
same,Potency,[20],inactive
same,"activity change, positive = activation",[19],1.48%
same,Potency,[6],inactive
same,Potency,[7],inactive
same,Potency,[8],inactive
same,Potency,[9],inactive
same,Potency,[10],inactive
same,Potency,[11],inactive
same,Potency,[12],inactive
same,Potency,[14],inactive
same,Potency,[15],inactive
same,Potency,[16],inactive
same,Potency,[17],inactive
same,Potency,[18],inactive
O=C(NCCCN1CCOCC1)c1ccc(Cl)cc1,Potency,[1],inactive
same,Potency,[2],inactive
same,Potency,[3],inactive
same,outcome,[4],inactive
same,Potency,[5],inactive
same,Potency,[20],inactive
same,"activity change, positive = activation",[19],11.6% [at 42.5 µM]
same,Potency,[6],inactive
same,Potency,[7],inactive
same,Potency,[8],inactive
same,Potency,[9],inactive
same,Potency,[10],inactive
same,Potency,[11],inactive
same,Potency,[14],inactive
same,Potency,[15],inactive
same,Potency,[16],inactive
same,Potency,[17],inactive
same,Potency,[18],inactive
